# uPA generation – qHTS for Inhibitors of Cell Surface uPA Generation. AID 540303, 2011. Potency, µM (titrated, usually from 38.3 µM), inactives show at the highest dose activity change, negative = inhibition, most hits filed as inhibitors. cell surface uPA generation assay, qHTS. 0.31% of 330,000 active; active means well fitted inhibition curve with a large enough effect; inconclusive means small, poorly fitted or top-dose-only effect; inactive means no such curve, though single readings can be large or run the other way; tested in mouse RAW 264.7 cells; further: potency means the concentration at half of the fitted maximal effect; on the % scale 0 is the no-effect control and ±100 the full control effect; nearly all actives have a fitted effect of over 55% in size
# RGS4 inh – Inhibitors of Regulator of G Protein Signaling (RGS) 4: qHTS; Transcreener GDP fluorescence polarization, RGS4-accelerated GTP hydrolysis; Potency, µM (top dose mostly 114 µM), inactives show top-dose activity change, negative = inhibition, usual class: inhibitors; 0.039% of 390,000 active; active means well fitted inhibition curve with a large enough effect; inconclusive means small, poorly fitted or top-dose-only effect; inactive means no such curve, though single readings can be large or run the other way; further: potency means the concentration at half of the fitted maximal effect; on the % scale 0 is the no-effect control and ±100 the full control effect; nearly all actives have a fitted effect of over 75% in size
# Target sequence (P49798 whole entry, looked up): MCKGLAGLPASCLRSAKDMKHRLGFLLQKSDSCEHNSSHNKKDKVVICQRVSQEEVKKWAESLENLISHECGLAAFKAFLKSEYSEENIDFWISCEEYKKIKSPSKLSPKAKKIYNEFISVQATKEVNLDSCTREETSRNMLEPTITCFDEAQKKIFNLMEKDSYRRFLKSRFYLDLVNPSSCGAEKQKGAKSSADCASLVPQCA
#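 MLSMR compounds (23 nl, pin-transferred) preincubated 10 min at room temperature with a 500nM (2x) first reagent, then RGS4 at 900nM (2x) plus Transcreener GDP mix added; fluorescence polarization (620/688 nm) read before and after 90 min at 30 °C.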
# DRD3 agonist – qHTS of D3 Dopamine Receptor Agonist: qHTS. D(3) dopamine receptor (Homo sapiens), P35462. D3R DiscoveRx beta-arrestin cells, luminescence, 90 min. max activation, %. 0.58% of 410,000 active. AID 652048, 2013; in the data active means max activation above about 30%; further: 0% is about no effect
# Target sequence (P35462 whole entry, looked up): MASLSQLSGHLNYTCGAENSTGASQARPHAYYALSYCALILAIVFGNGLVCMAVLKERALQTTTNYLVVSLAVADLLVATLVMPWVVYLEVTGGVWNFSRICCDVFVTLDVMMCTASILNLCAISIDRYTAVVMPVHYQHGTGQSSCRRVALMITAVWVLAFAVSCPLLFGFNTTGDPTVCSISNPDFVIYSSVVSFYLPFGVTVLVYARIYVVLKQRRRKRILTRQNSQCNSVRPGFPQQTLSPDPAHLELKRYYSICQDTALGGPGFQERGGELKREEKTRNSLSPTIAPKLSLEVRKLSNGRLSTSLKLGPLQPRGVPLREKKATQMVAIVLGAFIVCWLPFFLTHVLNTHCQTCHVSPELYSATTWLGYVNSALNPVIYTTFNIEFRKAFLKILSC
#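 Agonist-mode cell screen: cells plated at 1500/well and incubated overnight at 37 °C, then exposed to library compounds for 90 min at 37 °C. Detection reagent was added for 30–60 min at room temperature, and luminescence was read.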
# DRD3 antagonist – qHTS of D3 Dopamine Receptor Antagonist: qHTS; D(3) dopamine receptor (Homo sapiens), P35462; D3R cells, DiscoveRx beta-arrestin luminescence, antagonist mode; active compounds read low; max response, negative = inhibition, %; 2.5% of 360,000 active; AID 652054, 2013; in the data active means max response below about -50%; inconclusive means no clear call, values can overlap the other calls; further: on the % scale 0 is the no-effect control and ±100 the full control effect
#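 Cells plated overnight at 1500 cells/well, then exposed to library compounds with dopamine controls for 90 minutes at 37 degrees C. DiscoveRx reagent added for 30–60 minutes at room temperature; luminescence read, quantitative HTS format.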
# The depositor's hits bear a star; ? = inconclusive; . = no result given; [ ] = remark or other dose. In the library only some 3.1% were active in any assay of this set; here they are far more common.
SMILES,uPA generation,RGS4 inh,DRD3 agonist,DRD3 antagonist
Cc1ccc(C)c(N2CCN(Cc3nnc(-c4ccc5c(c4)OCO5)o3)CC2)c1,.,6%,-6,.
Clc1ccc(-c2nnc(-c3ccco3)o2)cc1,-11%,19%,2,-16
COC(=O)c1ccccc1NC(=O)c1nc(SCc2ccccc2C)ncc1Cl,.,17%,-6,.
Cc1cc(Br)ccc1NC(=O)c1sc2nc3n(c(=O)c2c1C)CCCC3,.,-14%,2,.
CNCC(=O)N[C@@H](CCCN=C(N)N)C(=O)N[C@H](C(=O)N[C@@H](Cc1ccc(O)cc1)C(=O)N[C@H](C(=O)N[C@@H](Cc1cnc[nH]1)C(=O)N1CCC[C@H]1C(=O)N[C@@H](C)C(=O)O)C(C)C)C(C)C,.,.,14,.
Cn1cc(C(F)(F)F)nc1-c1ccc(OCC(O)CNCCOc2ccc(O)c(C(N)=O)c2)cc1 (configuration not stated),7%,0%[56.9 µM],101*,-4
Cc1ccc(C)c(N2CCN(CCCNC(=O)Cn3cccc3C(=O)c3ccccc3)CC2)c1,?,2%,-16,-68*
CCOC(=O)c1c(C)oc2ccc(N(C(C)=O)S(=O)(=O)c3c(C)cc(C)cc3C)cc12,.,-1%,-1,.
C/C(CCC(C)C)=N\Nc1ccc(S(N)(=O)=O)cc1[N+](=O)[O-],-20%,41%,-8,-58*
CN(C)c1ccc2nc3ccc(=[N+](C)C)cc-3sc2c1,?,-130%,-21,-60*
Cc1ccc(S(=O)(=O)C(NC(=O)c2ccccc2)=C(Cl)Cl)cc1,-16%,16%[11.4 µM],-15,?
c1ccc(N2CCN(c3nc4ccccc4n4cnnc34)CC2)cc1,12%,-33%,0,31
O=C(NCc1ccc(F)cc1)c1cc(C2CCCN(C(=O)c3cccs3)C2)on1 (configuration not stated),.,.,-1,-1
Cc1coc2c(C)c3oc(=O)c(CCC(=O)N4C[C@H]5C[C@@H](C4)c4cccc(=O)n4C5)c(C)c3cc12,10%,0%,35*,3
COc1cnc(-c2ccccn2)nc1Sc1ccccc1Cl,-2%,10%,-8,-68*
CC1CCCN(CCCNC(=O)c2ccc3c(c2)N(Cc2ccccc2F)C(=O)c2ccccc2S3(=O)=O)C1 (configuration not stated),?,-17%,-26,-112*
O=C(Nc1nc2c(s1)CCCC2)c1ccc(Br)s1,.,8%,-26,-67*
COc1ccc(CSc2nc(C)cc(=O)[nH]2)cc1Br,3%,-14%,-11,-84*
COc1ccc(-c2nc(C)c(CCNS(=O)(=O)c3cc(C)c(C)cc3C)s2)cc1,.,3%,2,.
CCCCC/C=C/C1=CC(=O)C[C@H](c2ccc3c(c2)OCO3)C1,2%,-13%,51*,-1
CC(=O)c1ccc(OC2(C)CCN(Cc3ccccc3OC(F)F)C2)cc1 (configuration not stated),.,.,-14,?
O=C1C2CC3CC1CC(O)(C3)C2,.,.,4,.
Cc1c(C(=O)NCc2cccc(Br)c2)oc2ccc3c(c12)C(=O)CC(C)(C)O3,.,4%,10,.
Cn1c(SCCN2CCCCC2)nnc1-c1ccccc1Br,3%,-34%,-4,-63*
COc1ccc(NC(=O)/C(Cl)=C(/Cl)S(=O)Cc2ccccc2Cl)cn1 (configuration not stated),21%,-110%,-18,-96*
SMILES,uPA generation,RGS4 inh,DRD3 agonist,DRD3 antagonist
Cc1cccnc1C(NC(=O)C1CCN(CCCc2ccccc2)CC1)c1ccc(F)cc1 (configuration not stated),.,.,-20,-70*
CCOc1ccccc1N(CC(=O)OC)S(C)(=O)=O,-10%,-4%,5,-107*
CN=c1scc(-c2ccc(F)cc2)n1/N=C/c1ccc(O)c(O)c1,-13%,-16%,95*,1
COc1ccc(N2CC(NC(=O)CCCc3ccccc3)CC2=O)cc1 (configuration not stated),.,-49%,-16,.
CSc1nc2n(n1)C(c1cc(Br)ccc1F)C(C(=O)N(C)C)=C(C)N2 (configuration not stated),1%,-39%,2,-70*
CCOC(=O)c1[nH]c(C)c(CCC(=O)NCc2ccc(OC)cc2)c1C,.,-6%,-13,.
FC(F)(F)Oc1ccccc1C(c1nnnn1Cc1ccccc1)N1CCN(C/C=C/c2ccccc2)CC1 (configuration not stated),.,.,-20,-66*
O=C(CCN1C(=O)c2ccccc2S1(=O)=O)N1CCN(c2ccc(F)cc2)CC1,-4%,4%,0,0
Cc1ccccc1NC(=O)CCN1CCc2ccccc2C1,6%,-30%,-6,-79*
CCn1ccnc1CNCc1ccc(OCC(O)CN(C)Cc2ccccc2)cc1 (configuration not stated),-2%,28%,-6,-59*
COc1cccc(/C=C/C(=O)c2c(O)cc(C)oc2=O)c1O,1%,-1%,1,-74*
Cc1ccc(S(=O)(=O)N2CCN(C(=O)CN3CCCSc4ccccc43)CC2)cc1,1%,6%,-12,-55*
CCn1cc(C(=O)NC(C)C23CC4CC(CC(C4)C2)C3)cn1 (configuration not stated),-1%,26%,-8,-5
O=C(NCc1ccc(F)cc1)c1[nH]c(C(F)(F)F)nc1-c1ccccc1,.,.,8,-7
CC(=O)c1ccc(NC(=O)CSc2nc(C3CCCC3)nc3c2c(=O)n(C)c(=O)n3C)cc1,.,11%,8,.
CC1CCCCCCC1OC(=O)c1ccccc1C(=O)O (configuration not stated),-1%,6%,2,5
CCN(CC)S(=O)(=O)c1ccc(N2CCN(CCOc3ccc(OC)cc3)CC2)nc1,-3%,11%,61*,-6
CC1=CC(C)(C)n2c(O)c(C3=NC(=S)NC3=O)c3cc(OC(=O)c4cccc5ccccc45)cc1c32,3%,-10%,-16,-58*
OC(CNCCNc1ncccc1C(F)(F)F)COc1ccc(F)cc1 (configuration not stated),-10%,2%,-33,-11
Cc1ccc(CNC(=O)CCc2c(C)c3cc4c(C)coc4cc3oc2=O)cc1,.,-16%,-26,.
CC(=O)Oc1oc(-c2ccccc2)nc1/C=N/c1ccccn1,4%,-44%,-11,-62*
CC1(c2ccccc2)NC(=O)N(CC(=O)Nc2ccc([N+](=O)[O-])cc2)C1=O (configuration not stated),1%,-17%,-8,1
Cc1ccccc1NC(=O)CCSc1nnnn1-c1ccccc1,.,-18%,31*,-23
COc1cc(C(=O)NCCOc2cc(C)ccc2C(C)C)cc(OC)c1OC,-14%,-11%[56.9 µM],10,24
Cc1cc(OCCN2CCC(Cc3ccccc3)CC2)ccc1[N+](=O)[O-],-2%,-21%,-24,-64*
CC(=O)Nc1ccc(SCC(=O)N(C)C2CCS(=O)(=O)C2)cc1 (configuration not stated),2%,-39%,-12,-59*
OC1(c2ccc(Cl)cc2)CCN(Cc2cn[nH]c2-c2ccc(F)cc2)CC1,-1%,-4%,-15,-98*
CCCCN1CCc2c1nc1ccc(Br)cc1c2N,10%,9%,-39,-84*

# Assay outcomes (PubChem)
